Experiments:
Settings in all cases: concentration: 1 μM, replicates: in singlicate; n = 1
HIPK3 = tested on: HIPK3
HIPK4 = tested on: HIPK4
HPK1 = tested on: HPK1
HUNK = tested on: HUNK
ICK = tested on: ICK
IGF1R = tested on: IGF1R
IKK-alpha = tested on: T1, IKK-alpha
T1 construct: gene CHUK

IKK-beta = tested on: T2, IKK-beta
T2 construct: gene IKBKB

IKK-epsilon = tested on: T3, IKK-epsilon
T3 construct: gene IKBKE

INSRR = tested on: INSRR
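Further: KINOMEscan kinase panel screen.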

SMILES | %Inh (HIPK3) | %Inh (HIPK4) | %Inh (HPK1) | %Inh (HUNK) | %Inh (ICK) | %Inh (IGF1R) | %Inh (IKK-alpha) | %Inh (IKK-beta) | %Inh (IKK-epsilon) | %Inh (INSRR)
CCCC(=O)Nc1n[nH]c2ncc(-c3cccc4ccccc34)cc12 [SB-642057] | 11% | 26% | 31% | 30% | 45% | 16% | 9% | 30% | 27% | 0%
Nc1nc(N)c2nc(-c3ccccc3)[nH]c2n1 [SKF-12778] | 10% | 13% | 57% | 11% | 15% | 15% | 4% | 17% | 12% | 12%
FC(F)(F)c1ccc(-c2ncn(CCCN3CCOCC3)c2-c2ccncc2)cc1 [SB-217780] | 7% | 0% | 1% | 0% | 64% | 0% | 1% | 0% | 8% | 0%
COc1cccc(C2=C(N(C)c3ccccc3)C(=O)NC2=O)c1 [SB-334865] | 25% | 0% | 53% | 9% | 0% | 12% | 0% | 14% | 3% | 0%
COC(=O)c1c(-c2ccccc2)c2cc(Br)ccc2c(=O)n1Cc1ccc(NC(=O)CCC(=O)O)cc1 | 0% | 0% | 0% | 0% | 14% | 0% | 0% | 0% | 0% | 13%
O=C(Nc1n[nH]c2nc(-c3ccccc3)c(Br)cc12)C1CC1 [SB-708998] | 0% | 6% | 20% | 0% | 0% | 1% | 0% | 5% | 2% | 9%
Nc1n[nH]c2nnc(-c3ccccc3)c(-c3ccccc3)c12 [GW554060] | 68% | 0% | 27% | 5% | 0% | 0% | 28% | 0% | 0% | 0%
O=C1NC(=O)C(c2ccccc2)=C1Nc1cccc(O)c1 [SB-390534] | 8% | 2% | 9% | 29% | 10% | 0% | 0% | 0% | 0% | 15%
COc1cc(Nc2ccnc3ccc(C(F)(F)F)cc23)cc(OC)c1OC [GW577382] | 18% | 0% | 31% | 30% | 0% | 0% | 21% | 3% | 0% | 4%
COc1cc2ncn(-c3cc(OCc4ccncc4Br)c(C(N)=O)s3)c2cc1OC [GW854278] | 15% | 32% | 0% | 0% | 5% | 0% | 6% | 3% | 0% | 7%
CN1C(=O)C(Nc2cc(Cl)c(O)c(Cl)c2)=C(c2ccc(Cl)cc2)C1=O [SB-404321] | 0% | 0% | 12% | 0% | 6% | 0% | 0% | 0% | 0% | 0%
COc1cc(Nc2nccc(N3CCC(NC(=O)C4COc5ccccc5O4)C3)n2)cc(OC)c1OC (centres unmarked) [GSK1379761] | 0% | 0% | 51% | 30% | 0% | 0% | 21% | 0% | 0% | 0%
O=c1cc(N2CCOCC2)nc2n(Cc3ccc(F)c(Cl)c3)ccn12 [GSK2297099] | 23% | 0% | 25% | 0% | 16% | 0% | 3% | 17% | 0% | 0%
CN1C(=O)C(Nc2ccccc2)=C(c2ccccc2)C1=O [SB-300079] | 0% | 0% | 0% | 67% | 0% | 0% | 11% | 0% | 0% | 0%
CC(C)(C)c1ccc(C(=O)Nc2cn3cc(-c4ccccc4)ccc3n2)cc1 | 20% | 0% | 0% | 9% | 0% | 0% | 5% | 6% | 0% | 0%
Fc1cccc(CSc2nnc(-c3ccc4c(c3)CCO4)o2)c1 | 6% | 0% | 0% | 0% | 0% | 13% | 14% | 10% | 20% | 0%
Cc1ccccc1COc1cc(-n2cnc3cc(Cl)ccc32)sc1C(N)=O [GW813349] | 12% | 21% | 62% | 18% | 0% | 9% | 0% | 0% | 62% | 23%

Reference: PMC5540273 (PLoS ONE, 2017)
